Source: ChEMBL document CHEMBL4513146, “CO-ADD screening of Karazin Kharkiv National University (Ukraine) compounds”
Potency and affinity values are given separately.

Columns and labels:
[1] = system: Staphylococcus aureus; details: Concentration 32 ug.mL-1;; ASSAY_TEST Inhibition of Bacterial Growth; detection method Absorption (OD600); MEDIA CAMHB; plate type 384well; NBS; CORNING #3640; time 18 hr
[2] = system: Escherichia coli; details: Concentration 32 ug.mL-1;; ASSAY_TEST Inhibition of Bacterial Growth; detection method Absorption (OD600); MEDIA CAMHB; plate type 384well; NBS; CORNING #3640; time 18 hr

| SMILES | Inhibition [1] [%] | Inhibition [2] [%] |
| --- | --- | --- |
| CCc1nnc2c(=O)n(CC(=O)Nc3ccc4c(c3)OCCO4)c3ccccc3n12 | 2.09 | -4.51 |
| Cc1ccc(Oc2nccn3c(=O)n(CC(=O)NCCC4=CCCCC4)nc23)cc1 | 4.93 | -4.1 |
| Cc1cccc(N(C)C(=O)Cn2nc3cc(C)nc(Nc4ccc(F)c(C)c4)n3c2=O)c1 | 1.96 | -7.99 |
| O=C(Cn1nc2c(SC3CCCCC3)nccn2c1=O)Nc1ccccc1F | 2.83 | -6.05 |
| Cc1cccc(C)c1NC(=O)Cn1nc2c3cc(-c4ccc(Cl)cc4)nn3ccn2c1=O | -1.34 | -1.58 |
| Cc1ccc2c(c1)N(C(=O)Cn1nc3ccc(Sc4ccccc4)nn3c1=O)CCO2 | 5.63 | 2.06 |
| Cc1cccc(Sc2nccn3c(=O)n(CC(=O)Nc4ccc(Br)cc4C)nc23)c1 | 8.48 | -5.33 |
| O=c1n(Cc2ccc3c(c2)OCO3)nc2c(S(=O)(=O)N3CCCC3)cccn12 | 0.67 | -7.1 |
| CC(C)Cn1c(=O)c2sccc2n2c(=O)n(CC(=O)N(C)c3ccccc3)nc12 | 4.88 | -0.39 |
| Cc1ccc(Cl)cc1NC(=O)Cn1nc2c(SC3CCCCC3)nccn2c1=O | 6.67 | -3.22 |
| CC(C)Cn1c(=O)c2sccc2n2c(=O)n(CC(=O)NC(C)C)nc12 | -11.46 | 2.58 |
| Cc1cccc(NC(=O)Cn2nc3c(Sc4ccccc4)nccn3c2=O)c1 | -16.15 | -1.95 |
| CCc1ccccc1NC(=O)Cn1nc2c(SC3CCCCC3)nccn2c1=O | 7.59 | -2.96 |
| CSc1cccc(NC(=O)Cn2nc3c(SCc4ccc(Cl)cc4)nccn3c2=O)c1 | -9.65 | -9.35 |
| Cc1ccc(C)c(-c2cc3c4nnc(CCC(=O)NCCc5ccc(Cl)cc5)n4ccn3n2)c1 | 5.83 | 3.02 |
| CC(C)CCn1c(=O)c2sccc2n2c(=O)n(Cc3ccccc3Cl)nc12 | 8.43 | 1.09 |
| COc1ccccc1Cn1c(=O)c2sccc2n2c(=O)n(Cc3cccc(Br)c3)nc12 | -9.99 | -1.02 |

| SMILES | Inhibition [1] [%] | Inhibition [2] [%] |
| --- | --- | --- |
| Cc1cccc(C)c1NC(=O)Cn1nc2c(SC3CCCCC3)nccn2c1=O | 9.56 | -6.16 |
| Cc1ccc(NC(=O)Cn2nc3c(Oc4ccccc4Cl)nccn3c2=O)cc1F | 7.48 | -2.62 |
| Cc1ccc(-c2ccc3nnc(CCC(=O)NCc4cccc(Br)c4)n3n2)cc1 | 12.72 | -0.13 |
| COc1ccc(NC(=O)c2ccc3nn(CC(=O)Nc4cc(Cl)ccc4OC)c(=O)n3c2)cc1 | 7.85 | -6.87 |
| Cc1cc2nn(CC(=O)Nc3ccccc3)c(=O)n2c(Nc2ccc(C)c(F)c2)n1 | 8.29 | -1.41 |
| Cc1ccc(C)c(CN(c2cccc(Cl)c2)S(=O)(=O)c2cccn3c(C)nnc23)c1 | 11.55 | -2.76 |
| CCc1nnc2c(SCC(=O)Nc3ccccc3Br)nc3ccccc3n12 | 10.46 | 0.26 |
| Cc1ccccc1CN(c1ccc(C(C)C)cc1)S(=O)(=O)c1cccn2cnnc12 | 17.72 | 2.74 |
| Cc1ccc(C)c(NC(=O)Cn2nc3cc(C)nc(Nc4ccc(F)cc4)n3c2=O)c1 | -0.57 | -5.84 |
| COc1cccc(CSc2nnc3c(=O)n(-c4ccc(Br)cc4)ccn23)c1 | 20.73 | -1.68 |
| COc1ccc(C(=O)CSc2nnc3c(=O)n(-c4ccccc4)ccn23)cc1OC | -10.93 | -14.26 |
| O=C(CSc1nnc2c(=O)n(-c3ccccc3)ccn12)Nc1ccccc1F | 8.41 | 1.53 |
| CCc1ccccc1Sc1nccn2c(=O)n(CC(=O)Nc3cccc(Br)c3)nc12 | 8.83 | 2.3 |
| CCCc1nnc2c(=O)n(CC(=O)Nc3cccc(C(C)=O)c3)c3ccccc3n12 | 2.4 | -14.35 |
| CCc1nnc2c(S(=O)(=O)N(Cc3cccc(C)c3)c3ccc(C(C)C)cc3)cccn12 | 20.56 | -0.18 |
| Cc1ccc(-c2ccc3nn(CC(=O)Nc4ccc(Cl)cc4)c(=O)n3n2)cc1C | 7.83 | -3.03 |
